The whole screen tested about 5,500 compounds, of which about 2,000 (36%) were called active. About 18% were inconclusive and are not listed. The list shows a part of the results. Unmarked numbers belong to inactive results. Cut-off read from the data, not from the text of the source: active = normalized growth mostly below about 0.91 (no sharp cut-off); inconclusive = no clear call, values can overlap the other calls; inactive = mostly above about 0.92.
Test: chemical genetic growth profiling, strain panel (AID 1159580);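 note: tested at 20 µM; growth read once vehicle control cultures reached saturation at 30 °C; 1 = growth at the plate median or of vehicle wells; lower values mean less growth of the strain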
Details: growth OD

## COc1ccc(C(=O)c2ccccc2)c(O)c1
S. cerevisiae deletion strains, locus YJR075W, strain HOC1, stronger effect = lower value
  normalized growth: 0.848 (active)
S. cerevisiae deletion strains, locus YKL009W, strain mrt4, stronger effect = lower value
  normalized growth: 0.835 (active)
S. cerevisiae deletion strains, locus YKL068W, stronger effect = lower value
  normalized growth: 0.91 (active)
S. cerevisiae deletion strains, locus YKL085W, strain MDH1 (second series), stronger effect = lower value
  normalized growth: 0.895 (active)
S. cerevisiae deletion strains, locus YKL085W, strain MDH1, stronger effect = lower value
  normalized growth: 0.895 (active)
S. cerevisiae deletion strains, locus YKL160W, strain elf1, stronger effect = lower value
  normalized growth: 0.764 (active)
S. cerevisiae deletion strains, locus YKL190W, strain CNB1, stronger effect = lower value
  normalized growth: 0.913 (active)
S. cerevisiae deletion strains, locus YKR001C, strain vps1, stronger effect = lower value
  normalized growth: 0.553 (active)
S. cerevisiae deletion strains, locus YKR026C, strain gcn3, stronger effect = lower value
  normalized growth: 0.804 (active)
S. cerevisiae deletion strains, locus YKR091W, strain srl3, stronger effect = lower value
  normalized growth: 0.874 (active)
S. cerevisiae deletion strains, locus YLL001W, strain dnm1, stronger effect = lower value
  normalized growth: 0.734 (active)
S. cerevisiae deletion strains, locus YLL026W, stronger effect = lower value
  normalized growth: 0.841 (active)
S. cerevisiae deletion strains, locus YLL041C, strain sdh2, stronger effect = lower value
  normalized growth: 0.861 (active)
S. cerevisiae deletion strains, locus YLR027C, strain aat2, stronger effect = lower value
  normalized growth: 0.807 (active)
S. cerevisiae deletion strains, locus YLR039C, strain RIC1, stronger effect = lower value
  normalized growth: 0.441 (active)
S. cerevisiae deletion strains, locus YLR058C, strain SHM2, stronger effect = lower value
  normalized growth: 0.945
S. cerevisiae deletion strains, locus YLR102C, strain apc9, stronger effect = lower value
  normalized growth: 0.906 (active)
S. cerevisiae deletion strains, locus YLR113W, strain HOG1, stronger effect = lower value
  normalized growth: 0.836 (active)
S. cerevisiae deletion strains, locus YLR221C, strain rsa3, stronger effect = lower value
  normalized growth: 0.74 (active)
S. cerevisiae deletion strains, locus YLR258W, strain gsy2, stronger effect = lower value
  normalized growth: 0.815 (active)
S. cerevisiae deletion strains, locus YLR262C, strain YPT6 (second series), stronger effect = lower value
  normalized growth: 0.408 (active)
S. cerevisiae deletion strains, locus YLR262C, strain YPT6, stronger effect = lower value
  normalized growth: 0.526 (active)
S. cerevisiae deletion strains, locus YLR268W, strain sec22, stronger effect = lower value
  normalized growth: 0.917
S. cerevisiae deletion strains, locus YLR320W, strain mms22, stronger effect = lower value
  normalized growth: 0.542 (active)
S. cerevisiae deletion strains, locus YLR330W, strain CHS5, stronger effect = lower value
  normalized growth: 0.916 (active)
S. cerevisiae deletion strains, locus YLR342W, strain FKS1 (second series), stronger effect = lower value
  normalized growth: 0.763 (active)
S. cerevisiae deletion strains, locus YLR342W, strain FKS1, stronger effect = lower value
  normalized growth: 0.815 (active)
S. cerevisiae deletion strains, locus YLR357W, strain rsc2, stronger effect = lower value
  normalized growth: 0.857
S. cerevisiae deletion strains, locus YLR370C, strain arc18, stronger effect = lower value
  normalized growth: 0.77 (active)
S. cerevisiae deletion strains, locus YLR371W, strain rom2, stronger effect = lower value
  normalized growth: 0.918
S. cerevisiae deletion strains, locus YLR384C, strain iki3, stronger effect = lower value
  normalized growth: 0.843 (active)
S. cerevisiae deletion strains, locus YLR418C, strain cdc73, stronger effect = lower value
  normalized growth: 0.625 (active)
S. cerevisiae deletion strains, locus YML016C, strain PPZ1, stronger effect = lower value
  normalized growth: 0.932
S. cerevisiae deletion strains, locus YML032C, strain rad52, stronger effect = lower value
  normalized growth: 0.871 (active)
S. cerevisiae deletion strains, locus YML120C, strain ndi1, stronger effect = lower value
  normalized growth: 0.762 (active)
S. cerevisiae deletion strains, locus YML124C, strain tub3, stronger effect = lower value
  normalized growth: 0.899 (active)
S. cerevisiae deletion strains, locus YMR058W, strain fet3, stronger effect = lower value
  normalized growth: 0.732 (active)
S. cerevisiae deletion strains, locus YMR078C, strain ctf18, stronger effect = lower value
  normalized growth: 0.876 (active)
S. cerevisiae deletion strains, locus YMR125W, strain sto1, stronger effect = lower value
  normalized growth: 0.825 (active)
S. cerevisiae deletion strains, locus YMR129W, stronger effect = lower value
  normalized growth: 0.856 (active)
S. cerevisiae deletion strains, locus YMR205C, strain PFK2, stronger effect = lower value
  normalized growth: 0.567 (active)
S. cerevisiae deletion strains, locus YMR223W, strain ubp8, stronger effect = lower value
  normalized growth: 0.774 (active)
S. cerevisiae deletion strains, locus YMR231W, strain pep5, stronger effect = lower value
  normalized growth: 0.877 (active)
S. cerevisiae deletion strains, locus YMR263W, strain SAP30, stronger effect = lower value
  normalized growth: 0.878 (active)
S. cerevisiae deletion strains, locus YMR307W, strain GAS1, stronger effect = lower value
  normalized growth: 0.62
S. cerevisiae deletion strains, locus YNL067W, strain RPL9B, stronger effect = lower value
  normalized growth: 0.889
S. cerevisiae deletion strains, locus YNL071W, strain lat1, stronger effect = lower value
  normalized growth: 0.538 (active)
S. cerevisiae deletion strains, locus YNL128W, strain TEP1, stronger effect = lower value
  normalized growth: 0.934
S. cerevisiae deletion strains, locus YNL153C, strain GIM3, stronger effect = lower value
  normalized growth: 0.937
S. cerevisiae deletion strains, locus YNL183C, strain NPR1, stronger effect = lower value
  normalized growth: 0.851
S. cerevisiae deletion strains, locus YNL209W, strain ssb2, stronger effect = lower value
  normalized growth: 0.906 (active)
S. cerevisiae deletion strains, locus YNL233W, strain BNI4, stronger effect = lower value
  normalized growth: 0.833 (active)
S. cerevisiae deletion strains, locus YNL248C, strain rpa49, stronger effect = lower value
  normalized growth: 0.639 (active)
S. cerevisiae deletion strains, locus YNL250W, strain rad50, stronger effect = lower value
  normalized growth: 0.915
S. cerevisiae deletion strains, locus YNL271C, strain bni1, stronger effect = lower value
  normalized growth: 0.882 (active)
S. cerevisiae deletion strains, locus YNL298W, strain CLA4, stronger effect = lower value
  normalized growth: 0.859 (active)
S. cerevisiae deletion strains, locus YNL307C, strain MCK1, stronger effect = lower value
  normalized growth: 0.538 (active)
S. cerevisiae deletion strains, locus YNL322C, strain KRE1 (second series), stronger effect = lower value
  normalized growth: 0.862 (active)
S. cerevisiae deletion strains, locus YNL322C, strain KRE1, stronger effect = lower value
  normalized growth: 0.93
S. cerevisiae deletion strains, locus YNR049C, strain mso1, stronger effect = lower value
  normalized growth: 0.838 (active)
S. cerevisiae deletion strains, locus YNR052C, strain pop2, stronger effect = lower value
  normalized growth: 0.923
S. cerevisiae deletion strains, locus YOL006C, strain TOP1, stronger effect = lower value
  normalized growth: 0.474 (active)
S. cerevisiae deletion strains, locus YOL012C, strain htz1
  normalized growth: 1.24
S. cerevisiae deletion strains, locus YOL147C, strain pex11, stronger effect = lower value
  normalized growth: 0.846 (active)
S. cerevisiae deletion strains, locus YOR001W, strain rrp6, stronger effect = lower value
  normalized growth: 0.712 (active)
S. cerevisiae deletion strains, locus YOR061W, strain CKA2, stronger effect = lower value
  normalized growth: 0.936
S. cerevisiae deletion strains, locus YOR069W, strain VPS5, stronger effect = lower value
  normalized growth: 0.959
S. cerevisiae deletion strains, locus YOR070C, strain gyp1, stronger effect = lower value
  normalized growth: 0.857 (active)
S. cerevisiae deletion strains, locus YOR080W, strain dia2, stronger effect = lower value
  normalized growth: 0.867 (active)
S. cerevisiae deletion strains, locus YOR083W, strain WHI5, stronger effect = lower value
  normalized growth: 0.73 (active)
S. cerevisiae deletion strains, locus YOR106W, strain vam3, stronger effect = lower value
  normalized growth: 0.682 (active)
S. cerevisiae deletion strains, locus YOR136W, strain idh2, stronger effect = lower value
  normalized growth: 0.912 (active)
S. cerevisiae deletion strains, locus YOR144C, strain elg1, stronger effect = lower value
  normalized growth: 0.897 (active)
S. cerevisiae deletion strains, locus YOR184W, strain ser1, stronger effect = lower value
  normalized growth: 0.476 (active)
S. cerevisiae deletion strains, locus YOR231W, strain MKK1, stronger effect = lower value
  normalized growth: 0.878
S. cerevisiae deletion strains, locus YOR265W, strain rbl2, stronger effect = lower value
  normalized growth: 0.845 (active)
S. cerevisiae deletion strains, locus YOR270C, strain vph1, stronger effect = lower value
  normalized growth: 0.419 (active)
S. cerevisiae deletion strains, locus YOR290C, strain snf2, stronger effect = lower value
  normalized growth: 0.784 (active)
S. cerevisiae deletion strains, locus YOR316C, strain cot1, stronger effect = lower value
  normalized growth: 0.903 (active)
S. cerevisiae deletion strains, locus YPL051W, strain arl3, stronger effect = lower value
  normalized growth: 0.647 (active)
S. cerevisiae deletion strains, locus YPL055C, strain LGE1, stronger effect = lower value
  normalized growth: 0.773
S. cerevisiae deletion strains, locus YPL078C, strain atp4, stronger effect = lower value
  normalized growth: 0.599 (active)
S. cerevisiae deletion strains, locus YPL106C, strain sse1, stronger effect = lower value
  normalized growth: 0.845 (active)
S. cerevisiae deletion strains, locus YPL240C, strain hsp82, stronger effect = lower value
  normalized growth: 0.858 (active)
S. cerevisiae deletion strains, locus YPL241C, strain CIN2, stronger effect = lower value
  normalized growth: 0.94
S. cerevisiae deletion strains, locus YPL256C, strain CLN2, stronger effect = lower value
  normalized growth: 0.818 (active)
S. cerevisiae deletion strains, locus YPR119W, strain clb2, stronger effect = lower value
  normalized growth: 0.888 (active)
S. cerevisiae deletion strains, locus YPR141C, strain kar3, stronger effect = lower value
  normalized growth: 0.892 (active)
S. cerevisiae deletion strains, locus YPR163C, strain tif3, stronger effect = lower value
  normalized growth: 0.844 (active)
S. cerevisiae deletion strains, locus YPR167C, strain met16, stronger effect = lower value
  normalized growth: 0.898 (active)
S. cerevisiae deletion strains, strain wtn01, stronger effect = lower value
  normalized growth: 0.872 (active)
S. cerevisiae strains, strain wild type, stronger effect = lower value
  normalized growth: 0.911

— PubChem BioAssay AID1159580 (chemical genetic matrix, 2015)
